# Nrf2 block = Nrf2 pathway inhibition; Potency, µM (doses to about 46 µM), most hits filed as inhibitors; A549 ARE-Fluc reporter, luciferase luminescence, 18-24 h; 360,000 compounds, 2.1% hits; further: nearly all actives have a fitted effect of over 60% in size
#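 Nrf2 function is reported as luminescence of an ARE-controlled luciferase in A549 cells. Compounds were tested at several concentrations, and a CellTiter-Fluor read on the same wells flagged cytotoxicity.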
# IL2 activator = activates IL-2 in a cell-based reporter assay; activation, % (series mostly up to about 46 µM); IL-2 activation reporter assay, cell-based qHTS; stimulated with anti-CD3/CD4/CD28 beads; in transgenic mouse T cells; 360,000 compounds, 0.065% hits; in the data active means activation above about 50%; inconclusive means mostly about 30% to 49%
#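 Readout: EGFP and DsRed signals by fluorescent plate cytometry. Unstimulated transgenic mouse T cells received compound 60 min before antibody-bead stimulation, then incubated 18 h at 37 degrees C.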
# A549 tox = A549 cytotoxicity, counter-screen for Nrf2 inhibitors; A549 ARE-Fluc cells, CellTiter-Fluor viability, 18-24 h; Potency, µM (doses to about 46 µM), actives largely listed as inhibitors; 390,000 compounds, 0.16% hits; AID 504648
#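 Cytotoxicity counterscreen: CellTiter-Fluor fluorescence was measured in A549 ARE_Fluc cells after 18-24 h of compound exposure in a concentration series. The subsequent BugLite luminescent read reports ARE-luciferase activity.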
# p53 reactivator = restores transcriptional activity of mutant p53. Potency, µM (titrated, usually from 92.2 µM), actives largely listed as activators. H1299 p53-A138V BP100-luciferase reporter, luminescence, 24 h. 320,000 compounds, 0.063% hits; further: nearly all actives have a fitted effect of over 45% in size
#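 H1299 (p53-null), stable ts p53-A138V + BP100-Luc; 1000 cells/well, Opti-MEM/10% FBS; cpd 4 pt, 1:5; 24 h, 37 deg C, 5% CO2; detection reagent 10 min RT; luminescence.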
# Nrf2 activator = activators of Nrf2 (ARE) signaling. AREc32 ARE-luciferase reporter (MCF7-derived line), luminescence, 24 h. Potency, µM (top dose mostly 46.1 µM), hits mostly activators. AID 624171. 410,000 compounds, 0.31% hits; further: nearly all actives have a fitted effect of over 65% in size
#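 ARE-driven firefly luciferase activity in AREc32 cells measured after a 24 hr compound exposure at 37 deg C, using Steady-Glo reagent and a 30 min room-temperature hold.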
# BRCA1 expr up = activators of BRCA1 expression; 380,000 compounds, 1.1% hits; Potency, µM (highest dose often 46.1 µM), most hits filed as activators; MCF7-BRCA1-FFLuc reporter, luminescence, 48 h; response scale: scaled: vehicle 0%, 10 µM genistein 100%; further: nearly all actives have a fitted effect of over 80% in size
#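 Quantitative HTS in MCF7 cells stably reporting BRCA1 expression via firefly luciferase. Compound treatment lasts 48 h at 37 °C in phenol-red free MEM. Activation is expressed relative to genistein at 10 microM and DMSO.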
# A number is an active result; . = inactive; ? = inconclusive; / = no result given; [ ] = remark or other dose. Only some compounds are listed: those with a hit (about 3.2% of all), similar ones and a draw of the others. Unless noted, the call rests on the fitted dose curve; in most records, active means well fitted curve in the direction sought with a large enough effect; inconclusive means small, poorly fitted or top-dose-only effect, or another doubt; inactive means no such curve, though single readings can be large; an effect the other way counts as inactive or inconclusive.
SMILES,Nrf2 block,IL2 activator,A549 tox,p53 reactivator,Nrf2 activator,BRCA1 expr up
Cc1nc2ccc(NC(=O)c3ccccc3)cc2s1,?,.,.,.,.,3.55µM
O=C(Nc1nccs1)c1ccc2sc([C@H]3C[C@H](O)[C@@H](CO)O3)nc2c1,/,.,/,/,.,12.6µM
O=C(COC(=O)c1ccco1)Nc1cccc(Br)c1,.,.,.,.,.,.
Cc1cc(OC(=O)c2ccccc2Cl)cc(=O)n1C,8.2µM,.,.,.,.,.
CC(C)CNc1ncnc2onc(-c3ccc(Cl)cc3)c12,.,/,.,/,.,.
COc1cccc(C(=O)OC(C)C(=O)Nc2ccc3c(c2)OCO3)c1 (configuration not stated),?,.,.,.,.,.
Cc1cc(C(F)F)n2nc(C(=O)Nc3ccc(C(C)C)cc3)nc2n1,.,/,.,/,.,.
NC1=C(c2ccc([N+](=O)[O-])cc2)C(=O)CO1,.,.,.,.,.,.
CCOc1cccc(C(=O)NC(=S)Nc2ccccc2)c1,?,.,.,?,.[9.22 µM],11µM
[O-]/C(=C(\C(=S)Nc1ccc(SC(F)F)cc1)[n+]1ccccc1)c1cc(Cl)ccc1Cl,21µM,.,?,.,.,.
Cc1oc(-c2ccccc2)cc1C(=O)Nc1cccc(/C=C/C(=O)O)c1,23µM,.,.,.,.,.
CCOc1cc(Br)c(CN2C(=O)NC3(CCCCCC3)C2=O)cc1OCC,21µM,.,?,.,.,.
O=C(/C=C/c1ccc(Br)cc1)c1ccco1,.,.,.,?,.,.
CCOc1cccc(C2c3c(-c4cc(C)ccc4O)n[nH]c3C(=O)N2Cc2ccco2)c1 (configuration not stated),.,/,.,/,.,/
COc1cccc(/C=N/Nc2ncnc3scc(-c4ccccc4)c23)c1OC,13µM,.,.[1.84 µM],.,.,.
Cc1ccc(C)c(-n2[nH]c3c4c(ccc3c2=O)C(=O)c2ccccc2C4=O)c1,23.1µM,.,?,.,.,.
Cc1cc(NC(=O)c2ccc(NC(=O)C(C)Oc3ccccc3)cc2)no1 (configuration not stated),.,.,.,.,.,12.6µM
Cc1cnc(NC(=O)CSc2nnc(-c3ccccc3)o2)s1,?,.,.,?,.,4µM
Cn1cccc1C(=O)NCCc1ccccc1,?,.,.,?,.,.
C=Cc1ccc(CN2C(=O)N(c3cccc(Cl)c3)S(=O)(=O)c3ccccc32)cc1,/,/,.,/,.,/
Clc1ccc(-n2nnc(-c3cccnc3Cl)n2)cc1Cl,?,.,.,.,.,4µM
CCOC(=O)[C@]12CCCC=C1N(Cc1ccccc1)C(=O)[C@H](CC(=O)N1CCCC1)C2,/,.,/,/,/,/
O=C(c1ccco1)N1CCN(c2ccc(Cl)cc2)CC1,.,.,.,?,.,11µM
COc1ccc(OC)c(-c2csc(NC(=O)CN3C(=O)C4CCCCC4C3=O)n2)c1 (configuration not stated),?,.,.,.,.,.
O=C(CNC(=O)c1ccccc1)N[C@@H](C(=O)Nc1cc(C(F)(F)F)ccc1Cl)c1ccccc1,?,/,.,/,/,/
SMILES,Nrf2 block,IL2 activator,A549 tox,p53 reactivator,Nrf2 activator,BRCA1 expr up
Cc1cc(C)n(-c2nc(C)c(C)c(=O)n2CC(=O)Nc2ccc(OC(F)(F)F)cc2)n1,/,/,.,/,.,/
CCCCOc1ccc(C(=O)Nc2cc(-c3cn4cccnc4n3)ccc2OC)cc1,/,/,.,/,.,/
CCOc1ccc(CCNC(=O)c2cc3ccccn3n2)cc1OCC,20.6µM,.,.,.,.,.
Cc1ccc(NC(=O)C(=O)NCC2CCCO2)cc1 (configuration not stated),?,.,.,.,.,10µM
CN(CCc1ccccc1)C(=O)c1cc(COc2ccc(F)cc2Cl)on1,?,.,.,.,.,12.6µM
COc1ccc(C2Nc3ccccc3C(=O)N2c2cccc3ccccc23)cc1COc1c(C)cccc1C (configuration not stated),.,/,.,/,/,.
COc1ccc(-c2cc(C(F)(F)F)nc(SCC(=O)NCc3ccc(Cl)cc3)n2)cc1,.,/,.,/,.,/
CCCOc1ccc(CNC(=O)CCCn2nc(C)c3sc4ccccc4c3c2=O)cc1,?,/,.,/,.,/
NC(=O)c1ccccc1NC(=S)NC(=O)CCc1ccccc1,.,.,.,.,.,.
COCCCNC(=S)NC(=O)c1ccc(C)cc1,?,.,.,?,.,6.3µM
CCc1ccc(OCC(=O)NNC(=S)NC(=O)C2CC2)c(Br)c1,6.51µM,.,.,.,.,.
COc1ccccc1S(=O)(=O)Cc1ccc(C(=O)N2CCN(c3cc(Cl)ccc3C)CC2)o1,?,/,.,/,.,/
CN(c1ccccc1)S(=O)(=O)c1cccc(NC(=O)Cn2cnc3c2c(=O)n(C)c(=O)n3C)c1,10.3µM,.,.,.,.,.
O=C1CCc2cc(S(=O)(=O)Nc3cccc4ccccc34)ccc2N1,?,/,.,/,/,/
CCOC(=O)C1CCCN(C(=O)c2cccc(NC(=O)c3nsc4ccccc34)c2)C1 (configuration not stated),/,/,.,/,.,/
Cn1cc(C(=O)c2ccc(Cl)cc2Cl)cc1C(=O)N/N=C(\N)COc1ccccc1,?,.,.,.,.,.
COCc1nc2ccccc2n1CCOc1cccc(C)c1,.[9.27 µM],/,.,/,.,/
N=C1/C(=C\c2coc3ccccc3c2=O)C(=O)N=C2SC=CN12,.,.,.,.,17.8µM,.
CCOC(=O)C(CC)Sc1ncnc2sc3c(c12)CCCC3 (configuration not stated),.,/,.,/,.,.
O=C(CN1C(=O)c2ccccc2S1(=O)=O)c1ccc(Cl)cc1Cl,12µM,.,.,/,.,.
O=C(NCC1CC1)c1cccs1,/,.,/,/,.,.
Cc1ccc(NC(=O)CSCC(=O)Nc2cccc(S(=O)(=O)N3CCCCCC3)c2)cc1,13µM,.,.,.,.,.
COc1ccc(-n2cc(-c3ccccc3)[n+]3c2CCCCC3)cc1,8.2µM,.,.,.,.,.
CCc1ccccc1NC(=O)c1cc2sc(Cl)cc2n1CC,?,/,.,/,.,/
CCC(Oc1ccccc1)C(=O)Nc1ccc(O)c(-c2nc3cc(C)ccc3o2)c1 (configuration not stated),.,/,.,/,.,/
CCCc1cc(=O)n2c([nH]c3ccccc32)c1C#N,14.6µM,.,.,?,.,.
